Mtb FBA inh – inhibits M. tuberculosis FBA enzyme. P9WQA3. 360,000 compounds, 2.3% hits. purified M. tuberculosis FBA, fluorescence read-out. AID 588726. inhibition, % at 1 µM; in the data active = inhibition above about 27%;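 note: 0% = vehicle and 100% = reference inhibitor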
Target sequence (P9WQA3 whole entry, looked up): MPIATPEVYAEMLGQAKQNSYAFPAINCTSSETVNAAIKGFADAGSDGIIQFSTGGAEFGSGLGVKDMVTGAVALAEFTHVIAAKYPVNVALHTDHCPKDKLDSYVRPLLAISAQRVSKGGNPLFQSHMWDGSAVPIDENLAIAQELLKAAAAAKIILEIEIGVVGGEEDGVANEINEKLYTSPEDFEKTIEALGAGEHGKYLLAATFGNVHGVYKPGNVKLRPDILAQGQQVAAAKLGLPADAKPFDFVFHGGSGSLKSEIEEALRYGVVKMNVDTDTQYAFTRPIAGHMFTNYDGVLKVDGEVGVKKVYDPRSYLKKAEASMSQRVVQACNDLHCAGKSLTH
GDH-TPI inh – inhibits GDH-TPI coupling enzymes, artifact for Mtb FBA screen; GDH-TPI coupled enzyme counterscreen, NADH absorbance; inhibition, % at 4.8 µM; 360,000 compounds, 1.2% hits; in the data active = inhibition above about 30%;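 note: 0% = DMSO wells and 100% = wells lacking the enzyme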
Mtb betalactam – beta-lactam sensitization of Mtb H37Rv; M. tuberculosis H37Rv growth with meropenem, percent inhibition; inhibition, % at 25 µM; 330,000 compounds, 0.27% hits; call rule not given here;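 note: growth measured after seven days incubation then overnight dye step; 0% = bacteria only wells and 100% = bacteria with antibiotic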
Rv3671c inh – inhibits the M. tuberculosis serine protease Rv3671c; P9WHR9; inhibition, % at 5.96 µM; 320,000 compounds, 0.048% hits; in the data active = inhibition above about 38%;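 note: extracellular domain of Rv3671c used as enzyme; 0% = enzyme with DMSO and 100% = no enzyme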
UGM FP inh – blocks M. tuberculosis UGM enzyme. purified UGM, fluorescence polarization probe displacement. inhibition, % at 10 µM. 320,000 compounds, 0.06% hits. AID 504406; in the data active = inhibition above about 10%, passing the limit was not always enough; inconclusive = no clear call, values can overlap the other calls
* marks the source's active call; other numbers are inactive results; ? = inconclusive; nt = no result shown; + = active, no number. Only some compounds are listed: those with a hit (about 3.5% of all), similar ones and a draw of the others.

SMILES | Mtb FBA inh | GDH-TPI inh | Mtb betalactam | Rv3671c inh | UGM FP inh
O=c1ccc2cc(S(=O)(=O)Nc3ccc(Br)cc3)ccc2o1 | -1 | -3 | -4 | nt | -1
C=CCN(CC=C)c1nc2ccccc2nc1C(C#N)C(=O)OCCOC (configuration not stated) | 57* | -6 | 0 | -10 | 1
COc1ccc(/C=C/C(=O)N2CCN(c3ccccn3)CC2)cc1 | -1 | 12 | 5 | nt | 1
CCOc1ccc(NC(=O)CN(C)Cc2cc(=O)n3c(-c4ccccc4)csc3n2)cc1OCC | 2 | 9 | 1 | 0 | 0
CCN1CCSc2ccc(C(=O)NCc3ccccc3C)cc21 | 129* | 12 | 4 | 8 | 0
Cc1cc(C(=O)N2CCC2(C)C(=O)Nc2cccc3ccccc23)nn1C (configuration not stated) | -1 | 1 | nt | nt | nt
CCc1cc2c3c(c(=O)oc2cc1O)CCCC3 | + | 13 | -9 | 0 | 1
CCC(C)/C(C)=N/NC(=O)C1COc2ccccc2O1 (configuration not stated) | 1 | 3 | 4 | 6 | 1
Cc1cc(=O)oc2cc(OCC(O)CN3CCN(c4ccccc4)CC3)ccc12 (configuration not stated) | 20 | 25 | -6 | -5 | nt
CC(=O)N=c1c(C#N)cc2c(=O)n3cccc(C)c3nc2n1CCCOC(C)C | + | 5 | -2 | -7 | -2
COc1ncc(C2=CC(=O)CC(C)(C)C2)cn1 | 1 | 7 | 0 | -7 | 0
Brc1ccc(/C=N/Nc2nc3ccccc3o2)cc1 | 5 | -3 | 18 | 4 | 2
C=CCCCCc1nc2ccccc2c(=O)n1N | 4 | -7 | 6 | -1 | -2
COc1ccc(-c2nc3nc(SC)nn3cc2C)cc1F | 16 | 1 | -3 | -10 | 0
O=C1NC(=NCc2ccccc2)S/C1=C\c1ccccc1 | -2 | 43* | -3 | -11 | 0
COc1ccc(OC)c2c1sc(=NC(=O)C1CC1)n2C | 5 | 21 | -5 | 1 | 1
COc1ccc(CCNc2oc(-c3ccccc3OC)nc2C#N)cc1 | + | 18 | 1 | 0 | 0
CCCCS(=O)(=O)Nc1ccc2cn[nH]c2c1 | -2 | -7 | 1 | -5 | 0
O=C(N/N=C/c1c(O)n(-c2cccc3ccccc23)c(=O)[nH]c1=O)c1ccncc1 | 2 | 43* | 99 | -26 | -7
O=S(=O)(Nc1ccc(-n2cnnn2)cc1)c1cccs1 | 1 | 5 | -2 | 3 | -1
Oc1oc(-c2ccco2)nc1C=Nc1cccc(Cl)c1 | 2 | 11 | 94 | -1 | 1
CC(C)(C)c1ccc(C(=O)/C=C2\NC(=O)CS2)cc1 | 2 | 48* | 74 | -2 | -1
O=C(NCCCN1CCOCC1)c1cc(-c2ccc(F)cc2)nc2ccccc12 | 11 | 5 | 5 | -2 | 1
CCCn1c(=O)c2c(C(F)(F)F)cc(-c3ccco3)nc2n(CCC)c1=O | 10 | 5 | 2 | -13 | -1
N#CCCCCn1ccc(NC(=O)c2ccc(Cl)cc2O)n1 | 12 | 32* | -8 | 1 | 4
SMILES | Mtb FBA inh | GDH-TPI inh | Mtb betalactam | Rv3671c inh | UGM FP inh
CN1CCCN(C(=O)c2cccc(Cl)c2)CC1 | 0 | -3 | -1 | -6 | 1
Cc1ccccc1-n1c(O)c(C=Nc2ccc3c(c2)OCO3)c(=O)[nH]c1=O | -2 | 33* | 94 | 8 | -1
CCN(CC)S(=O)(=O)c1ccc(N=Cc2c(C)c(C#N)c(=O)n(C)c2O)cc1 | 3 | 38* | 7 | 5 | 2
CCN(CC)CCNc1ncnc2c1sc1nc(N3CCOCC3)c3c(c12)CCCC3 | 1 | 35* | 38 | -10 | -2
O=C(C[n+]1ccccc1)N/N=C/c1cccs1 | -5 | 9 | -1 | 0 | -1
NNC(=O)c1ccc2nc(-c3ccc(Br)cc3)cn2c1 | 11 | 2 | 23 | -5 | -1
C=CCn1c(C)csc1=Nc1ccc(C(C)=O)cc1 | 0 | 1 | 6 | 0 | 0
Cc1cc(/C=N/NC(=O)c2ccc(O)cc2)c(C)n1CC(C)C | 4 | 47* | 1 | 6 | -1
CCn1c(C)nc2cc(C(=O)N/N=C/c3ccc(N4CCOCC4)cc3)ccc21 | 4 | 34* | 2 | 8 | 0
O=C(O)COc1ccc2nsnc2c1Cl | 42* | 6 | 0 | -1 | 9
O=C(CCN1C(=O)S/C(=C\c2ccccc2)C1=O)N1CCCCC1 | -10 | 10 | -5 | 6 | -5
Cn1nccc1C(=O)N1CCCC(N2CCN(c3cccc(C(F)(F)F)c3)CC2)C1 (configuration not stated) | 3 | 0 | ? | -2 | 2
CCC(C)NC(=O)c1cn(CC)c2cc(N3CCN(C(=O)c4ccco4)CC3)c(F)cc2c1=O (configuration not stated) | 54* | 26 | 96 | 6 | 1
C=CCNc1nc(-c2ccc([N+](=O)[O-])cc2)cs1 | 3 | 16 | 12 | 6 | -1
CCN(CC)Cc1c(O)ccc2cc(-c3nc4ccccc4n3C)c(=O)oc12 | + | 12 | 13 | 4 | 1
N#Cc1ccc(-c2nc3ccc(Br)cn3c2Cc2ccccc2C(F)(F)F)cc1 | 1 | nt | nt | nt | nt
CCCC(C)NC(=O)COc1ccc(S(=O)(=O)N2CCCC2)cc1 (configuration not stated) | 3 | 0 | -7 | 4 | -1
O=c1[nH]c(=O)c2nc(-c3ccc(Cl)cc3)cnc2[nH]1 | + | 9 | -4 | -10 | -2
Cc1c(OCC(=O)N2CCC(C(=O)O)CC2)ccc2c1oc(=O)c1ccccc12 | 142* | 11 | -6 | 1 | -3
O=[N+]([O-])c1ccc(Oc2cccnc2)c([N+](=O)[O-])c1 | -2 | 2 | nt | nt | nt
O=c1onc(-c2ccccc2Cl)n1-c1ccccc1Cl | -2 | 3 | -1 | -1 | 1
Oc1ccccc1C=NNC(=S)NN=Cc1ccccc1O | -2 | 45* | nt | nt | nt
Cc1cccc(N2C(=O)NC(=O)/C(=C\c3ccc(N4CCOCC4)cc3)C2=O)c1 | -4 | 31* | -5 | -5 | 2
CC(=O)Nc1cccc(NC(=O)c2c(-c3ccccc3Cl)noc2C)c1 | -3 | -2 | 4 | 0 | -2
COc1ccc(-c2cc(=NCCC(=O)O)c3cc(C)ccc3o2)cc1 | + | 26 | nt | nt | nt
SMILES | Mtb FBA inh | GDH-TPI inh | Mtb betalactam | Rv3671c inh | UGM FP inh
COc1cc(-c2cc(C(=O)NCc3ccco3)c3ccccc3n2)cc(OC)c1OC | -2 | 14 | 8 | 3 | 0
Oc1ccc(/C=N/Nc2cc(N3CCOCC3)nc(N3CCOCC3)n2)cc1 | 2 | 58* | -1 | -11 | 1
CC(C)(C)Cc1nnc(NS(=O)(=O)c2ccc([N+](=O)[O-])cc2)s1 | 2 | 2 | 8 | -7 | 8
Cn1cccc1/C=N/NC(=O)c1ccncc1 | 1 | 35* | 99 | -4 | 0
CCN(CC)c1ccc(/C=N/NC(=O)c2ccc3nc[nH]c3c2)cc1 | -1 | 60* | 4 | 0 | 1
O=C(Cc1cc(=O)oc2cc(O)ccc12)NN=Cc1ccc(N(CCCl)CCCl)cc1 | 182* | 56* | nt | nt | nt

Source: PubChem BioAssay
